Experimental data as given in PubChem BioAssay (NCI).
Values joined by “and” are separate entries in the source; they are usually repeats but may differ in a detail not shown here. Equal entries are not always repeated. About 83,000 compounds went through this panel and 20% of them were active in at least one assay; those are over-represented in the sample as a whole.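 96-well plates, one dose, 48 hours. Percent growth reported; active if below 10.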 Active and inactive are the calls of the source.

These compounds were tested on HL-60(TB) leukemia (assay: NCI-60 one-dose screen, 48 h (100 = growth as untreated, 0 = no growth, -100 = all killed)). Conditions: 10 µM unless noted.
For `C=C1C(=O)O[C@H]2[C@H]1CC/C(COC(=O)OC/C1=C/CC[C@@]3(C)O[C@H]3[C@H]3OC(=O)[C@@H](CN(C)C)[C@@H]3CC1)=C\CC[C@@]1(C)O[C@@H]21`, the growth was -43% (active).
With `O=C(Nc1cccc(Cl)c1)Nc1cc(C(F)(F)F)ccc1Cl` the growth was -6.22% (active).
With `CC1OC2CC(=O)OC2C2=C1C(=O)c1c(O)cccc1C2=O` (stereo not given) the growth was -47.8% (active).
With `O=C(Nc1ccc(Br)cc1)Nc1ccccc1Cl` the growth was 70.7% (inactive).
With `CCC1=C[C@@H]2CN(C1)Cc1c([nH]c3ccccc13)[C@@](C(=O)OC)(c1cc3c(cc1OC)N(C)[C@H]1[C@@](O)(C(=O)OC)[C@H](OC(C)=O)[C@]4(CC)[C@@H]5C[C@@H]5CN5CC[C@]31[C@@H]54)C2` the growth was -57.3% (active).
In the case of `O=C(Nc1ccccc1S)c1ccccc1`, the growth is reported as 105% (inactive).
For `CC1=C([Se]CC(OC(=O)CC[Se]c2ccccc2)C(=O)NCCCCCC(=O)OCc2ccccc2)C(=O)c2ccccc2C1=O` (stereo not given), the growth was 15.5% (inactive).
In the case of `COc1cc(-n2nc(C(=O)Nc3ccc(C(=O)O)cc3)nc2-c2ccccc2)cc(OC)c1OC`, the growth is reported as 103% (inactive).
In the case of `CCn1c(Sc2nnc(NC(=O)CCN3CCCC3)s2)nc2c1c(=O)n(C)c(=O)n2C`, the growth is reported as 104% (inactive).
With `Cc1cs/c(=N\NC(=O)c2cc(-c3cc4ccccc4o3)nn2-c2ccccc2)n1-c1ccccc1` the growth was 109% (inactive).
With `O=c1cc(-c2ccccc2)oc2cc(OCc3cn(Cc4ccc(F)cc4)nn3)cc(OCc3cn(Cc4ccc(F)cc4)nn3)c12` the growth was 98% (inactive).
With `CCOC(=O)C(CCC(C)C)C(=O)OCC` the growth was 72.8% (inactive).
With `O=C(O)c1ccc(=O)[nH]n1` the growth was 111% (inactive).
For `O=C(Cn1ccc(=O)[nH]c1=O)c1ccc([N+](=O)[O-])o1`, the growth was 87.1% (inactive).
For `O=C(c1ccccc1)c1ccc(Cl)c([N+](=O)[O-])c1`, the growth was 40.8% (inactive).
`O=C(CN1CCOCC1)Nc1nc(-c2cc3ccccc3oc2=O)cs1` was tested, and the growth was 102% (inactive).
`CN(C)c1ccc(-c2cc(-c3ccc(Nc4nc(Nc5ccc(Cl)cc5)nc(Nc5ccc(Cl)cc5)n4)cc3)no2)cc1` was tested, and the growth was 3.2% (active).
With `CC1OS(=O)OC1C` (stereo not given) the growth was 96.3% (inactive) and 89.9% (inactive).
With `N#C/C(=C\c1ccc(Br)cc1)n1nnc2ccc(F)cc21` the growth was -23.2% (active).
With `CCOC(=O)c1sc2ncnc(Nc3ccc4c(cnn4C(=O)Nc4ccc(C)c(Cl)c4)c3)c2c1C` the growth was 95.3% (inactive).
`O=C(NC(Cc1cn(Cc2ccccc2)cn1)C(=O)O)OCC1c2ccccc2-c2ccccc21` (stereo not given) was tested, and the growth was 87.4% (inactive).
With `CC(C)(C)c1ccc(O)c(-c2ccccc2)c1` the growth was 0.4% (active).
In the case of `COc1cccc2cc(-c3cc4ccccc4[nH]3)/c(=N/C(=S)Nc3ccccc3)oc12`, the growth is reported as 101% (inactive).
In the case of `O=C(Nc1ccc(Cl)c(Cl)c1)Nc1ccc(Cl)c([N+](=O)[O-])c1`, the growth is reported as -39.9% (active).
For `COc1ccc(/C(=C/c2cc(OC)c(OC)cc2[N+](=O)[O-])C(=O)O)cc1`, the growth was 98.5% (inactive).
In the case of `ClCC(Cl)C1CCC(Cl)C(Cl)C1` (stereo not given), the growth is reported as 89.6% (inactive).
In the case of `Nc1cc(-c2nc3sccn3c2-c2ccnc(NCCCNS(=O)(=O)c3ccc(F)cc3)n2)ccc1F`, the growth is reported as 63.6% (inactive).
In the case of `COc1ccc(C(=O)COc2ccc(/C=C3\Oc4ccccc4C3=O)cc2)cc1`, the growth is reported as 76% (inactive).
For `COc1cc(OC)cc(-c2cncn2-c2ccc(-c3nc4cc(OC)cc(OC)c4s3)cc2)c1`, the growth was 41% (inactive).
For `NC(=O)NO`, the growth was 82.9% (inactive) and 72.8% (inactive).
For `CCOC(=O)c1csc(N)n1`, the growth was 95.1% (inactive) and 98.1% (inactive).
With `COC[C@@H](C)n1c(C2CCOCC2)nc2c1C1C=C(OC)C(c3c(C)noc3C)=CC1N=C2` (stereo not given in full) the growth was 11.8% (inactive).
With `N#Cc1ccc(NC(=O)Nc2cccc(C#N)c2)cc1` the growth was 68.6% (inactive).
`Cc1nn(-c2cc(=O)[nH]c3ccc(Cl)cc23)c(N)c1C#N` was tested, and the growth was 100% (inactive).
`O=C(COc1cccc(/C=C2\COc3ccc(Cl)cc3C2=O)c1)c1ccc(Cl)cc1` was tested, and the growth was 52.7% (inactive).
With `CCOC(=O)Nc1ccc(-c2nc(-c3cccc(OCCN4CCOCC4)c3)c(-c3ccnc(Br)c3)[nH]2)cc1` the growth was -23.2% (active).
`COc1ccc2c(=O)cc(-c3ccccc3)[nH]c2c1` was tested, and the growth was 11.5% (inactive) and -29.9% (active).
`CCCN1CCN(c2ccc3nc(-c4ccc5nc(-c6ccc(C(F)(F)F)cc6)[nH]c5c4)[nH]c3c2)CC1` was tested, and the growth was -40.7% (active).
For `O=C(O)CCCN1C(=O)C2C3CCC(C3)C2C1=O` (stereo not given), the growth was 116% (inactive).
`COc1cc2nc(-c3ccc(C(F)(F)F)cc3)cc(OCCN3CCC(O)CC3)c2cc1OC` was tested, and the growth was 68.6% (inactive).
